Assay results: PubChem BioAssay (Tox21)
Inconclusive results are not listed. The source made the active and inactive calls. Unless noted, calls follow the shape of the dose curve; as a rule, active = well fitted curve in the direction sought with a large enough effect in the repeat runs; inconclusive = weak or mixed curves; inactive = no such curve, though single readings can be large; an effect the other way counts as inactive or inconclusive.

Assays:
[1] = qHTS assay to identify small molecule antagonists of the estrogen related receptor (ERR) signaling pathway from Tox21 library - cell viability counter screen (AID 1224834); also: nearly all actives have a fitted effect of over 30% in size
Outline: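 CellTiter-Fluor fluorescence, read after 30 min at 37 C, measures viability of ERR cells. Cells plated at 2,000/well and incubated 6 h before pin-tool compound addition, then exposed 17.5 hours at 37 C.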

[2] = biological target: Luciferin 4-monooxygenase (Photinus pyralis) (UniProt P08659); assay: qHTS assay to identify small molecule inhibitors of firefly luciferase (AID 1224835); also: nearly all actives have a fitted effect of over 25% in size; also: potency is read from the fitted curve at half-maximal effect
Chain of Luciferin 4-monooxygenase (Photinus pyralis) (P08659 whole entry, looked up): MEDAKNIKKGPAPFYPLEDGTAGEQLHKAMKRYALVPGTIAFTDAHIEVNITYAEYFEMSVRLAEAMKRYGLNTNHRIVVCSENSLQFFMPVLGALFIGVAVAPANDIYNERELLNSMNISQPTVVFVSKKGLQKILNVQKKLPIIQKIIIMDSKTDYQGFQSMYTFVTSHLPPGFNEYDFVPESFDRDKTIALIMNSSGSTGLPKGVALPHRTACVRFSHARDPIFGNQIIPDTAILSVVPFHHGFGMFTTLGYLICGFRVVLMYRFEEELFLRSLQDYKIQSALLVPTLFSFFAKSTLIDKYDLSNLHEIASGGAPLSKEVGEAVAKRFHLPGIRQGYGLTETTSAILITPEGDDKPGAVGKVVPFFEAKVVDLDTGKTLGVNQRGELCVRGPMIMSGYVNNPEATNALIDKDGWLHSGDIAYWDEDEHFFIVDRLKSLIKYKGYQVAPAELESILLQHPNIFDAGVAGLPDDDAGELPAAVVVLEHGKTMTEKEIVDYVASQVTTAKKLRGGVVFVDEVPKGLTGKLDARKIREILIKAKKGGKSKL
Outline: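 Inhibition of purified Photinus luciferase is measured by luminescence. Substrate levels (D-luciferin, ATP) sit at their KM values. Each compound is tested in a concentration series.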

[3] = qHTS assay to identify small molecule agonists of the constitutive androstane receptor (CAR) signaling pathway - cell viability counter screen (AID 1224836); also: nearly all actives have a fitted effect of over 45% in size
Outline: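 Viability read-out: CellTiter-Fluor fluorescence after 23 h compound exposure at 37 C/5% CO2 in double-stable HepG2-CYP2B6-hCAR cells, with PK11195 present at 0.75 uM final; compounds tested in 15-point titration.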

[4] = qHTS assay to identify small molecule antagonists of the constitutive androstane receptor (CAR) signaling pathway - cell viability counter screen (AID 1224837); also: nearly all actives have a fitted effect of over 45% in size
Outline: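 Cytotoxicity counter-screen: CellTiter-Fluor fluorescence after 23 h compound exposure (15-point qHTS) in double-stable HepG2-CYP2B6-hCAR cells, with 50 nM CITCO added.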

[5] = biological target: Nuclear receptor subfamily 1 group I member 3 (Homo sapiens) (UniProt Q14994); assay: qHTS assay to identify small molecule antagonists of the constitutive androstane receptor (CAR) signaling pathway (AID 1224838);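 also: HepG2 cells stably expressing hCAR with CYP2B6 luciferase reporter stimulated by CITCO; nearly all actives have a fitted effect of over 40% in size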; also: potency is read from the fitted curve at half-maximal effect
Chain of Nuclear receptor subfamily 1 group I member 3 (Homo sapiens) (Q14994 whole entry, looked up): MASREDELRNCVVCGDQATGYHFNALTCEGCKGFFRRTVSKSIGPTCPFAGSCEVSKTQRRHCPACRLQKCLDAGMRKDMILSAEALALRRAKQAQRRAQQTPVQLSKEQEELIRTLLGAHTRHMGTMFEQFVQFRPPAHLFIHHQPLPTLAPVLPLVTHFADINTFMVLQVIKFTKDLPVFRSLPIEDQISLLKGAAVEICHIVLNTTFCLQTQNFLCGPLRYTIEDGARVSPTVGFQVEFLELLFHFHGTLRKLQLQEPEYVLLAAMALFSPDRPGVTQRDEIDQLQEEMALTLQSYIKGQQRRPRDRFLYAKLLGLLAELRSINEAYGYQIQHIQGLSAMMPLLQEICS
Outline: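 Antagonism measured as luciferase signal (ONE-Glo, 30 min, room temperature) in CAR-stimulated cells: HepG2-CYP2B6-hCAR double-stable line exposed 24 hr at 37 C to compound in a 15-point series plus 50 nM CITCO.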

[6] = biological target: Nuclear receptor subfamily 1 group I member 3 (Homo sapiens) (UniProt Q14994); assay: qHTS assay to identify small molecule agonists of the constitutive androstane receptor (CAR) signaling pathway (AID 1224839);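 also: HepG2 cells stably carrying human CAR and a CYP2B6 luciferase reporter; nearly all actives have a fitted effect of over 15% in size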
Outline: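 Luminescence read-out (ONE-Glo, 30 min, room temperature) from double-stable HepG2-CYP2B6-hCAR cells exposed 24 h to 15-point compound series in presence of 0.75 uM PK11195 final.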

[7] = qHTS assay to identify small molecule antagonists of the estrogen related receptor signaling pathway with the pleiotropic PPARgamma coactivator (PGC) from Tox21 10K library - cell viability counter screen (AID 1224840; active = well fitted cell-killing curve with a large enough effect in the repeat runs, not every such curve was filed as active; also: nearly all actives have a fitted effect of over 40% in size)
Outline: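 Counter-screen for cytotoxicity: after 17.5 h compound exposure at 37 C, CellTiter-Fluor reagent added to PGC/ERR cells for 30 min and fluorescence read. Cells were seeded at 2,000 per well 6 h before dosing.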

[8] = biological target: Thyrotropin receptor (Homo sapiens) (UniProt P16473); assay: qHTS assay to identify small molecule agonists of the thyroid stimulating hormone receptor (TSHR) signaling pathway (AID 1224843; calls by dose curve; also: nearly all actives have a fitted effect of over 45% in size)
Chain of Thyrotropin receptor (Homo sapiens) (P16473 whole entry, looked up): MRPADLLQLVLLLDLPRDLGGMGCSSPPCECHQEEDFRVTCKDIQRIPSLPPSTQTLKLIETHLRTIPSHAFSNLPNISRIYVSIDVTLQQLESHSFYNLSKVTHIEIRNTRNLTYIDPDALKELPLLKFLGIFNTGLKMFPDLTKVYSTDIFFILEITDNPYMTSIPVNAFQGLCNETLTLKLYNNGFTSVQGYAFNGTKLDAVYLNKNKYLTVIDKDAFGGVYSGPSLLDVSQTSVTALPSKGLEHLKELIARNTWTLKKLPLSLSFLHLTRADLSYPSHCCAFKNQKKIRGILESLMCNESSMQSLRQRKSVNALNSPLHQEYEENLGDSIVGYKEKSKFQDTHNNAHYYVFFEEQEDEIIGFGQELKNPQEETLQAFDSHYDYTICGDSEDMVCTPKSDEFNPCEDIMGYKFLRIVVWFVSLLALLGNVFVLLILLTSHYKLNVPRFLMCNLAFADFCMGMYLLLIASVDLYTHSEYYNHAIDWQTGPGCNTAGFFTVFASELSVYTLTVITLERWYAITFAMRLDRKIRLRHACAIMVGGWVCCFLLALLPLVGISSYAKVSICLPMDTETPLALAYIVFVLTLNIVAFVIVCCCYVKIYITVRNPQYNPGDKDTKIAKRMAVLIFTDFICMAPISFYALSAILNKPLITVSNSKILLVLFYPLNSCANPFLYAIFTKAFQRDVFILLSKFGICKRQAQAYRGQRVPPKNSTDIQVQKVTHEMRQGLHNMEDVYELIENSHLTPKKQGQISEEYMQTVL
Outline: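 Agonist activity read as cAMP rise via d2/cryptate HTRF competition, 1 h room-temperature detection, in HEK293 cells expressing TSHR. Fifteen-point titrations, each run in triplicate, with a 30 min room-temperature incubation beforehand.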

[9] = qHTS assay to identify small molecule agonists of the hypoxia (HIF-1) signaling pathway - cell viability counter screen (AID 1224844; calls by dose curve; also: nearly all actives have a fitted effect of over 50% in size)
Outline: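 Cytotoxicity measured by CellTiter-Glo ATP luminescence in the wells also read for beta-lactamase signal. Cells were HRE-bla ME-180 (2,000/well, 0.5% dialyzed FBS), exposed to compounds for 17 h at 37C.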

[10] = qHTS assay to identify small molecule agonists of H2AX (AID 1224845; active = well fitted activation curve with a large enough effect in the signal ratio in the repeat runs, not every such curve was filed as active; the % refers to the signal ratio)
Outline: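 Phospho-H2AX Ser139 measured by HTRF (ex 320 nm; em 665 and 620 nm) after 24 hr antibody incubation. Compounds, 15 concentrations, 0.76% DMSO, were applied to CHO-K1 cells for 3hr at 37C before lysis.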

[11] = qHTS assay to identify small molecule agonists of the hypoxia (HIF-1) signaling pathway (AID 1224846; active = well fitted activation curve with a large enough effect in the signal ratio in the repeat runs, not every such curve was filed as active; the % refers to the signal ratio)
Outline: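 Compounds added to ME-180 cells carrying hypoxia-response-element beta-lactamase reporter (0.5% dialyzed FBS, 5 h preplating), 17 h at 37C; agonist activity detected by CCF4-AM B/G FRET read-out.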

[12] = qHTS assay to identify small molecule agonists of H2AX - cell viability counter screen (AID 1224847; calls by dose curve;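 also: wild-type CHO-K1 cells; top concentration of the series differs between compounds; nearly all actives have a fitted effect of over 30% in size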)
Outline: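 CHO-K1 wt, 1000 cells/well, o/n 37C; cpds 15 conc, 3 h 37C, 0.76% DMSO; CellTiter-Glo, 30 min RT, luminescence.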

[13] = qHTS RealTime-Glo MT Cell Viability Assay in HepG2 cells - 24 hour (AID 1224867); also: nearly all actives have a fitted effect of over 50% in size
Outline: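 Cells + NanoLuc/prosubstrate dispensed (600 cells/well) → 5 h at 37 C/5% CO2 → compounds in DMSO transferred → 40 h incubation at 37 C, luminescence read at 0, 8, 16, 24, 32, 40 h.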

[14] = A CellTox Green Cytotoxicity Assay to monitor cytotoxicity in HEK293 cells - 0 hour (AID 1224869); also: nearly all actives have a fitted effect of over 50% in size
Outline: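 Fluorescence from a DNA-binding dye excluded by viable cells was measured repeatedly in the same HEK293 wells (600 cells/well) during continuous compound exposure at 37 C. Each assay gives one read point: 0, 8, 16, 24, 32 or 40 h.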

[15] = qHTS RealTime-Glo MT Cell Viability Assay in HEK293 cells - 32 hour (AID 1224868); also: top concentration of the series differs between compounds; nearly all actives have a fitted effect of over 50% in size
Outline: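 Tox21 10K qHTS, HEK293, 600 cells/well, RealTime-Glo reagent co-dispensed with cells; 5 h preincubation, compound by pintool, 37 C, luminescence at 0–40 h.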

[16] = qHTS assay to identify small molecule antagonists of the estrogen related receptor signaling pathway with the pleiotropic PPARgamma coactivator (PGC) from Tox21 10K library (AID 1224841; call rule not given here)
Outline: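 Luminescence (One-Glo, 30 min at room temperature) after 18 h compound treatment at 37 C of PGC/ERR reporter cells plated at 2,000 cells/well and settled 6 h beforehand.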

[17] = qHTS assay to identify small molecule agonists of the estrogen related receptor signaling pathway with the pleiotropic PPARgamma coactivator (PGC) from Tox21 10K library (AID 1224842); also: nearly all actives have a fitted effect of over 15% in size
Outline: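 Luminescence from One-Glo (30 min, room temperature) measured after PGC/ERR cells had 18 h at 37 C with pinned compound (23 nL in DMSO). Cells had been seeded at 2,000 per well and pre-incubated 6 h.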

[18] = qHTS assay to identify small molecule antagonists of the estrogen related receptor (ERR) signaling pathway from Tox21 library (AID 1224848); also: nearly all actives have a fitted effect of over 50% in size
Outline: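 Luciferase luminescence (ONE-Glo, 30 min room temperature) was the read-out. Cells of the NTP-supplied ERR line, 2,000 per well, were given 6 h at 37 C before compound addition in DMSO and 18 h exposure at 37 C.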

[19] = qHTS assay to identify small molecule agonists of the estrogen related receptor (ERR) signaling pathway from Tox21 library (AID 1224849; calls by dose curve; also: nearly all actives have a fitted effect of over 15% in size); conditions: ERR reporter cell line, ONE-Glo luciferase, 18 h; at 92.4 µM (top of the series) unless noted
Outline: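 Luminescent agonist read-out (One-Glo, 30-minute room-temperature incubation) following 18-hour compound treatment at 37 C of the ERR cell line, which had been plated 6 hours before dosing.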
% is scaled to controls: 0 for no effect and ±100 for the full control effect.

CCCCC(CC)COCCC#N (stereo unspecified)
inactive: Potency [1] | Potency [2] | Potency [3] | Potency [4] | Potency [5] | Potency [6] | Potency [7] | Potency [8] | Potency [9] | Potency [10] | outcome [11] | Potency [12] | outcome [13] | Potency [14]

S=c1[nH][nH]c(=S)s1
active: Potency [2] 11.2 µM
inactive: Potency [1] | Potency [3] | Potency [4] | Potency [5] | Potency [6] | Potency [7] | Potency [8] | Potency [9] | outcome [11] | outcome [13]

CC(C)Cc1nccs1
inactive: Potency [1] | Potency [2] | Potency [3] | Potency [4] | Potency [5] | Potency [6] | Potency [7] | Potency [8] | Potency [9] | Potency [10] | Potency [12] | outcome [13] | Potency [15] | Potency [14]

CC(O)C(C)O (stereo unspecified)
inactive: Potency [1] | Potency [2] | Potency [3] | Potency [4] | Potency [5] | Potency [6] | Potency [7] | Potency [8] | Potency [9] | Potency [10] | outcome [11] | Potency [12] | outcome [13] | Potency [15] | Potency [14]

O=C(O)c1cc(C(=O)O)c(C(=O)O)cc1C(=O)O
inactive: Potency [1] | Potency [2] | Potency [3] | Potency [4] | Potency [5] | Potency [6] | Potency [7] | Potency [16] | Potency [17] | Potency [9] | Potency [10] | outcome [11] | Potency [12] | Potency [18] | activity change, positive = activation [19] 4.66% | outcome [13] | Potency [15] | Potency [14]

CCc1ccc(C(=O)C(C)CN2CCCCC2)cc1 (stereo unspecified)
inactive: Potency [1] | Potency [2] | Potency [3] | Potency [4] | Potency [5] | Potency [6] | Potency [7] | Potency [8] | Potency [9] | Potency [10] | outcome [13] | Potency [15] | Potency [14]

FC1(F)C(F)(F)C(F)(F)C2(F)C(F)(C1(F)F)C(F)(F)C(F)(F)C1(F)C(F)(F)C(F)(F)C(F)(F)C(F)(F)C12F (stereo unspecified)
inactive: Potency [1] | Potency [2] | Potency [3] | Potency [4] | Potency [5] | Potency [6] | Potency [7] | Potency [8] | Potency [9] | Potency [10] | outcome [11] | outcome [13] | Potency [15] | Potency [14]

CCCCCCCCC(=O)OCC(C)OC(=O)CCCCCCCC (stereo unspecified)
inactive: Potency [1] | Potency [2] | Potency [3] | Potency [4] | Potency [5] | Potency [6] | Potency [7] | Potency [9] | Potency [10] | outcome [11] | Potency [12] | outcome [13] | Potency [14]

O=C(O)c1ccc2c(c1)nc(C(=O)NC1CCN(C3CC3)CC1)n2Cc1cc(-c2ccc(Cl)s2)on1
inactive: viability change, negative = cytotoxic [1] -4.05% [at 19 µM] | activity change, negative = inhibition [2] -1.8% [at 23.6 µM] | viability change, negative = cytotoxic [3] 0.0204% [at 19 µM] | activity change, negative = cytotoxicity [4] 10.8% [at 19 µM] | activity, negative = inhibition [5] 19.9% [at 19 µM] | activation [6] -1.53% [at 19 µM] | viability change, negative = cytotoxic [7] -11.5% [at 19 µM] | activity change, negative = cytotoxicity [12] -8.48% [at 31.6 µM] | activity change, negative = cytotoxicity [13] -0.892% [at 15.8 µM] | activity change, negative = cytotoxic [15] -0.224% [at 15.8 µM] | cytotoxicity [14] -5.57% [at 15.8 µM]

O=C1C=CCCC1
inactive: Potency [1] | Potency [2] | Potency [3] | Potency [4] | Potency [5] | Potency [6] | Potency [7] | Potency [8] | Potency [10] | outcome [11] | Potency [12] | outcome [13] | Potency [14]

C=CC(O)CCCCC (stereo unspecified)
inactive: Potency [1] | Potency [2] | Potency [3] | Potency [4] | Potency [5] | Potency [7] | Potency [17] | Potency [8] | Potency [9] | Potency [10] | outcome [11] | Potency [12] | activity change, positive = activation [19] 1.36% | outcome [13] | Potency [15] | Potency [14]

Cc1cc(C)c(C)c(O)c1
inactive: Potency [1] | Potency [2] | Potency [3] | Potency [4] | Potency [5] | Potency [7] | Potency [16] | Potency [17] | Potency [8] | Potency [9] | Potency [10] | outcome [11] | Potency [12] | Potency [18] | activity change, positive = activation [19] 1.16% | outcome [13] | Potency [15] | Potency [14]

O=C(c1ccco1)N1CCNCC1
inactive: Potency [1] | Potency [2] | Potency [3] | Potency [4] | Potency [5] | Potency [7] | Potency [16] | Potency [17] | Potency [8] | Potency [9] | Potency [10] | outcome [11] | Potency [12] | Potency [18] | activity change, positive = activation [19] 3.89% [at 42.5 µM] | outcome [13] | Potency [15] | Potency [14]

O=C(O)c1ccc(O)c(O)c1
inactive: Potency [1] | Potency [2] | Potency [3] | Potency [4] | Potency [5] | Potency [6] | Potency [7] | Potency [8] | Potency [9] | Potency [12] | outcome [13] | Potency [15] | Potency [14]

O=c1[nH][nH]c2ccccc12
active: Potency [5] 55.5 µM
inactive: Potency [1] | Potency [2] | Potency [3] | Potency [4] | Potency [6] | Potency [7] | Potency [8] | Potency [9] | outcome [13] | Potency [14]

C[C@@H](O)[C@H]1C(=O)N2C(C(=O)O)=C(S[C@@H]3CN[C@H](CNS(N)(=O)=O)C3)[C@H](C)[C@H]12
inactive: Potency [1] | Potency [2] | Potency [3] | Potency [4] | Potency [5] | Potency [6] | Potency [7] | Potency [8] | Potency [9] | Potency [12] | outcome [13]

C=CC(=O)OCCCCCCCCCC
inactive: Potency [1] | Potency [2] | Potency [3] | Potency [4] | Potency [5] | Potency [7] | Potency [16] | Potency [17] | Potency [8] | Potency [9] | Potency [10] | outcome [11] | Potency [12] | Potency [18] | activity change, positive = activation [19] 2.6% | outcome [13] | Potency [15] | Potency [14]
